In PubChem BioAssay AID1159580 (chemical genetic matrix, 2015):
Several values for one entry are separate records, joined by “and”; a condition that tells them apart may be missing. Equal values may be shown once. Out of some 5,500 compounds screened, about 2,000 (36%) were called active. Roughly 18% stayed inconclusive and do not appear here. Rule as the data show it: active = normalized growth mostly below about 0.91 (no sharp cut-off); inconclusive = no clear call, values can overlap the other calls; inactive = mostly above about 0.92. The list shows a part of the results.

Experiment: chemical genetic growth profiling, strain panel (AID 1159580);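 also: tested at 20 µM; growth read once vehicle control cultures reached saturation at 30 °C; 1 = growth at the plate median or of vehicle wells; lower values mean less growth of the strain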
Conditions: growth OD

Measured: normalized growth

COc1ccc2[nH]cc(CCN)c2c1
inactive: S. cerevisiae deletion strains, locus YJR043C, strain POL32, stronger effect = lower value 1.02 | S. cerevisiae deletion strains, locus YJR075W, strain HOC1, stronger effect = lower value 0.995 and 0.984 | S. cerevisiae deletion strains, locus YKL009W, strain mrt4, stronger effect = lower value 0.94 | S. cerevisiae deletion strains, locus YKL068W, stronger effect = lower value 0.986 | S. cerevisiae deletion strains, locus YKL085W, strain MDH1 (second series), stronger effect = lower value 0.991 | S. cerevisiae deletion strains, locus YKL085W, strain MDH1, stronger effect = lower value 0.991 | S. cerevisiae deletion strains, locus YKL160W, strain elf1, stronger effect = lower value 1 | S. cerevisiae deletion strains, locus YKL190W, strain CNB1, stronger effect = lower value 0.996 | S. cerevisiae deletion strains, locus YKR001C, strain vps1, stronger effect = lower value 0.987 | S. cerevisiae deletion strains, locus YKR026C, strain gcn3, stronger effect = lower value 0.988 | S. cerevisiae deletion strains, locus YKR091W, strain srl3, stronger effect = lower value 0.996 | S. cerevisiae deletion strains, locus YLL001W, strain dnm1, stronger effect = lower value 1 | S. cerevisiae deletion strains, locus YLL026W, stronger effect = lower value 0.997 | S. cerevisiae deletion strains, locus YLL041C, strain sdh2, stronger effect = lower value 0.991 | S. cerevisiae deletion strains, locus YLR027C, strain aat2, stronger effect = lower value 1 | S. cerevisiae deletion strains, locus YLR039C, strain RIC1, stronger effect = lower value 1.03 | S. cerevisiae deletion strains, locus YLR058C, strain SHM2, stronger effect = lower value 0.97 | S. cerevisiae deletion strains, locus YLR102C, strain apc9, stronger effect = lower value 0.982 | S. cerevisiae deletion strains, locus YLR221C, strain rsa3, stronger effect = lower value 0.969 | S. cerevisiae deletion strains, locus YLR258W, strain gsy2, stronger effect = lower value 0.997 | S. cerevisiae deletion strains, locus YLR262C, strain YPT6 (second series), stronger effect = lower value 0.999 | S. cerevisiae deletion strains, locus YLR262C, strain YPT6, stronger effect = lower value 0.989 | S. cerevisiae deletion strains, locus YLR268W, strain sec22, stronger effect = lower value 1.06 | S. cerevisiae deletion strains, locus YLR320W, strain mms22, stronger effect = lower value 0.965 | S. cerevisiae deletion strains, locus YLR330W, strain CHS5, stronger effect = lower value 0.995 | S. cerevisiae deletion strains, locus YLR342W, strain FKS1 (second series), stronger effect = lower value 0.991 | S. cerevisiae deletion strains, locus YLR342W, strain FKS1, stronger effect = lower value 1.01 | S. cerevisiae deletion strains, locus YLR357W, strain rsc2, stronger effect = lower value 0.991 | S. cerevisiae deletion strains, locus YLR370C, strain arc18, stronger effect = lower value 0.994 | S. cerevisiae deletion strains, locus YLR371W, strain rom2, stronger effect = lower value 0.974 | S. cerevisiae deletion strains, locus YLR384C, strain iki3, stronger effect = lower value 0.999 | S. cerevisiae deletion strains, locus YLR418C, strain cdc73, stronger effect = lower value 0.978 | S. cerevisiae deletion strains, locus YML016C, strain PPZ1, stronger effect = lower value 0.984 | S. cerevisiae deletion strains, locus YML032C, strain rad52, stronger effect = lower value 1 | S. cerevisiae deletion strains, locus YML120C, strain ndi1, stronger effect = lower value 1.01 | S. cerevisiae deletion strains, locus YML124C, strain tub3, stronger effect = lower value 0.984 | S. cerevisiae deletion strains, locus YMR058W, strain fet3, stronger effect = lower value 0.988 | S. cerevisiae deletion strains, locus YMR078C, strain ctf18, stronger effect = lower value 0.99 | S. cerevisiae deletion strains, locus YMR125W, strain sto1, stronger effect = lower value 0.992 | S. cerevisiae deletion strains, locus YMR129W, stronger effect = lower value 0.981 | S. cerevisiae deletion strains, locus YMR205C, strain PFK2, stronger effect = lower value 1.02 | S. cerevisiae deletion strains, locus YMR223W, strain ubp8, stronger effect = lower value 0.957 | S. cerevisiae deletion strains, locus YMR231W, strain pep5, stronger effect = lower value 0.994 | S. cerevisiae deletion strains, locus YMR263W, strain SAP30, stronger effect = lower value 0.981 and 0.985 | S. cerevisiae deletion strains, locus YMR307W, strain GAS1, stronger effect = lower value 0.947 | S. cerevisiae deletion strains, locus YNL067W, strain RPL9B, stronger effect = lower value 1.01 | S. cerevisiae deletion strains, locus YNL071W, strain lat1, stronger effect = lower value 1.01 | S. cerevisiae deletion strains, locus YNL128W, strain TEP1, stronger effect = lower value 0.975 | S. cerevisiae deletion strains, locus YNL153C, strain GIM3, stronger effect = lower value 1 | S. cerevisiae deletion strains, locus YNL175C, strain NOP13, stronger effect = lower value 1 | S. cerevisiae deletion strains, locus YNL197C, strain WHI3, stronger effect = lower value 0.99 | S. cerevisiae deletion strains, locus YNL209W, strain ssb2, stronger effect = lower value 1.01 | S. cerevisiae deletion strains, locus YNL224C, strain SQS1, stronger effect = lower value 0.982 | S. cerevisiae deletion strains, locus YNL233W, strain BNI4, stronger effect = lower value 1 | S. cerevisiae deletion strains, locus YNL248C, strain rpa49, stronger effect = lower value 0.972 | S. cerevisiae deletion strains, locus YNL250W, strain rad50, stronger effect = lower value 0.963 | S. cerevisiae deletion strains, locus YNL271C, strain bni1, stronger effect = lower value 0.996 | S. cerevisiae deletion strains, locus YNL298W, strain CLA4, stronger effect = lower value 0.971 | S. cerevisiae deletion strains, locus YNL307C, strain MCK1, stronger effect = lower value 0.989 | S. cerevisiae deletion strains, locus YNL322C, strain KRE1 (second series), stronger effect = lower value 1 | S. cerevisiae deletion strains, locus YNL322C, strain KRE1, stronger effect = lower value 0.991 and 0.992 | S. cerevisiae deletion strains, locus YNR049C, strain mso1, stronger effect = lower value 0.984 | S. cerevisiae deletion strains, locus YNR052C, strain pop2, stronger effect = lower value 0.976 | S. cerevisiae deletion strains, locus YOL006C, strain TOP1, stronger effect = lower value 1.03 | S. cerevisiae deletion strains, locus YOL012C, strain htz1 0.627 | S. cerevisiae deletion strains, locus YOL147C, strain pex11, stronger effect = lower value 0.987 | S. cerevisiae deletion strains, locus YOR001W, strain rrp6, stronger effect = lower value 0.931 | S. cerevisiae deletion strains, locus YOR061W, strain CKA2, stronger effect = lower value 0.965 | S. cerevisiae deletion strains, locus YOR069W, strain VPS5, stronger effect = lower value 0.983 | S. cerevisiae deletion strains, locus YOR070C, strain gyp1, stronger effect = lower value 0.979 | S. cerevisiae deletion strains, locus YOR080W, strain dia2, stronger effect = lower value 0.991 | S. cerevisiae deletion strains, locus YOR083W, strain WHI5 (second series), stronger effect = lower value 0.99 | S. cerevisiae deletion strains, locus YOR083W, strain WHI5, stronger effect = lower value 1.02 | S. cerevisiae deletion strains, locus YOR106W, strain vam3, stronger effect = lower value 1.02 | S. cerevisiae deletion strains, locus YOR136W, strain idh2, stronger effect = lower value 0.998 | S. cerevisiae deletion strains, locus YOR144C, strain elg1, stronger effect = lower value 0.985 | S. cerevisiae deletion strains, locus YOR184W, strain ser1, stronger effect = lower value 1.01 | S. cerevisiae deletion strains, locus YOR265W, strain rbl2, stronger effect = lower value 0.991 | S. cerevisiae deletion strains, locus YOR270C, strain vph1, stronger effect = lower value 0.957 | S. cerevisiae deletion strains, locus YOR290C, strain snf2, stronger effect = lower value 1.01 | S. cerevisiae deletion strains, locus YOR316C, strain cot1, stronger effect = lower value 0.994 | S. cerevisiae deletion strains, locus YPL051W, strain arl3, stronger effect = lower value 1.01 | S. cerevisiae deletion strains, locus YPL055C, strain LGE1, stronger effect = lower value 0.977 | S. cerevisiae deletion strains, locus YPL078C, strain atp4, stronger effect = lower value 1.02 | S. cerevisiae deletion strains, locus YPL106C, strain sse1, stronger effect = lower value 1.01 | S. cerevisiae deletion strains, locus YPL240C, strain hsp82, stronger effect = lower value 0.995 | S. cerevisiae deletion strains, locus YPL241C, strain CIN2, stronger effect = lower value 0.994 and 1.01 | S. cerevisiae deletion strains, locus YPR119W, strain clb2, stronger effect = lower value 0.989 | S. cerevisiae deletion strains, locus YPR141C, strain kar3, stronger effect = lower value 0.976 | S. cerevisiae deletion strains, locus YPR163C, strain tif3, stronger effect = lower value 0.995 | S. cerevisiae deletion strains, locus YPR167C, strain met16, stronger effect = lower value 0.989 | S. cerevisiae deletion strains, strain wtn01, stronger effect = lower value 1.02 | S. cerevisiae strains, strain wild type, stronger effect = lower value 0.984
